Bioassay records deposited in PubChem by National Center for Advancing Translational Sciences (NCATS).
This is a sample that favours compounds with a hit; in the whole collection about 4.7% have one here.
TRHR PAM: TRH receptor (human) allosteric enhancement; P34981; TRHR cells, fluo-8 calcium fluorescence, EC20 TRH enhancement; enhancement, % at 2 µM; hit rate 0.66% among 360,000; AID 493056; in the data active = enhancement above about 30%
Target sequence (P34981 whole entry, looked up): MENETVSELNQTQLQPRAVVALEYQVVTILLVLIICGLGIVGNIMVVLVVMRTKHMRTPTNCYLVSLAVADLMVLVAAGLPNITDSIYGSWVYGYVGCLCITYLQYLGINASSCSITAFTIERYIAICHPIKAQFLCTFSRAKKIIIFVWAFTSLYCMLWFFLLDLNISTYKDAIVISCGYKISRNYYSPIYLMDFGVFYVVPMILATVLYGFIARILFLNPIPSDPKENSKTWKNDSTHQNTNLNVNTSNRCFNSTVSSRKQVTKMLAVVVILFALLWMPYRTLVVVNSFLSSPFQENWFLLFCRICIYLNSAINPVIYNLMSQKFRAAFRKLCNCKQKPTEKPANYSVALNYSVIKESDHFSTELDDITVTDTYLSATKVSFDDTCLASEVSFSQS
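TRHR-expressing cells loaded with fluo-8 calcium dye were read kinetically (ex 480/em 530) during compound addition, then stimulated with an EC20 of TRH (10 nM final). Enhancement of the Gq-mediated intracellular calcium response was scored.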
TRHR agonist: agonists of human TRH receptor | activation, % at 2 µM | P34981 | TRHR cells, calcium flux fluo-8, FDSS agonist mode | hit rate 0.18% among 360,000
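Steps: seed TRHR cells overnight; add fluo-8 no-wash Ca dye, RT 30 min–1.5 h; record 10 s baseline; pin-transfer compounds; monitor fluorescence 1 cycle/s for the agonist window. Calcium increases flag candidate agonists.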
D1 antagonist: blocks dopamine activation of the human D1 receptor. activity change, negative = inhibition, % at 10 µM. P21728. hit rate 3.2% among 360,000. HEK293 TREx D1 cells, calcium flux, dopamine EC80; hits give low values; in the data active = activity change below about -30%
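Tetracycline-induced HEK293 Trex D1 cells, force-coupled to calcium, dye-loaded; compounds added and read 180 s, then EC80 dopamine added and calcium flux tracked kinetically another 180 s.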
D1 ag: activates the human D1 dopamine receptor; HEK293 T-REx D1 cells, calcium flux, agonist mode; activation, % at 2 µM; hit rate 1% among 360,000; P21728
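Agonism was scored from calcium flux recorded over 180 s (1 read/s) after pintool compound addition, following a 10-cycle baseline. Cells were inducible force-coupled HEK293 TREx D1, plated overnight at 30 C and loaded with no-wash calcium dye.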
D1 potentiator: human D1 dopamine receptor positive modulation | P21728 | HEK293 TREx D1 cells, calcium flux, dopamine EC20 potentiation | potentiation, % at 10 µM | hit rate 0.036% among 360,000; in the data active = potentiation above about 30%
Numbers stand for hits. Rule as the data show it, unless noted: active = activation above about 30%; inactive = the rest.

What do the screens show for `Cc1ccc(NC(=O)CCNS(=O)(=O)c2ccc3c(c2)CCN3C(=O)C2CC2)c(Cl)c1`?
TRHR PAM: inactive; TRHR agonist: inactive; D1 antagonist: inactive; D1 ag: inactive; D1 potentiator: inactive

What do the screens show for `O=C(Nc1ccccc1C(F)(F)F)c1noc2c1CCCCC2`?
TRHR PAM: inactive; TRHR agonist: inactive; D1 antagonist: inactive; D1 ag: inactive; D1 potentiator: inactive

Results for COc1ccc(NC(=S)NNC(=O)COc2ccc(Cl)cc2Cl)cc1 ?
TRHR PAM: inactive; TRHR agonist: inactive; D1 antagonist: inactive; D1 ag: 44.1; D1 potentiator: inactive

How did O=C(N/N=C/c1ccc(Cl)s1)C(O)c1ccccc1 (stereo not given) do in these assays?
TRHR PAM: inactive; TRHR agonist: inactive; D1 antagonist: -37.2; D1 ag: inactive; D1 potentiator: inactive

What do the screens show for `CCCn1c(=O)n(-c2ccccc2Cl)c(=O)c2sc3ccccc3c21`?
TRHR PAM: inactive; TRHR agonist: inactive; D1 antagonist: inactive; D1 ag: inactive; D1 potentiator: inactive

What do the screens show for `Cn1nnnc1SCCCNCc1cccc(OCc2ccc(F)cc2)c1`?
TRHR PAM: inactive; TRHR agonist: inactive; D1 antagonist: -31.1; D1 ag: 149.8; D1 potentiator: inactive

Results for COc1ccc(Nc2c(-c3ccsc3)nc3nc(C)cc(C)n23)cc1 ?
TRHR PAM: inactive; TRHR agonist: inactive; D1 antagonist: inactive; D1 ag: inactive; D1 potentiator: inactive

Results for CCOc1ccccc1N(CC(=O)N1CCOCC1)S(=O)(=O)c1ccccc1 ?
TRHR PAM: inactive; TRHR agonist: 83; D1 antagonist: inactive; D1 ag: inactive; D1 potentiator: inactive

How did COCc1ccc(CN2CCC(CO)(CC3CCCCO3)CC2)o1 (stereo not given) do in these assays?
TRHR PAM: inactive; TRHR agonist: inactive; D1 antagonist: -40.0; D1 ag: inactive; D1 potentiator: inactive

How did COc1ccc(C(CNC(=O)c2nn(-c3ccccc3)c(=O)c3ccccc23)N2CCOCC2)cc1 (stereo not given) do in these assays?
TRHR PAM: 32; TRHR agonist: inactive; D1 antagonist: inactive; D1 ag: inactive; D1 potentiator: inactive

How did Cc1ccc(Cn2c(SCc3ccc(C(=O)NCCc4ccccc4)cc3)nc3ccncc32)cc1 do in these assays?
TRHR PAM: inactive; TRHR agonist: inactive; D1 antagonist: inactive; D1 ag: inactive; D1 potentiator: inactive

What do the screens show for `O=C(NC1CCCC1)c1ccc(CS(=O)(=O)Cc2ccccc2F)o1`?
TRHR PAM: inactive; TRHR agonist: inactive; D1 antagonist: -42; D1 ag: inactive; D1 potentiator: inactive

What do the screens show for `CCCOc1ccc(CNC(=O)C(CC)n2nc(C)c3sc4ccccc4c3c2=O)cc1` (stereo not given)?
TRHR PAM: inactive; TRHR agonist: inactive; D1 antagonist: inactive; D1 ag: inactive; D1 potentiator: inactive

What do the screens show for `Cc1ccc(NC(=O)C2CCCN(S(=O)(=O)c3ccc4c(c3)oc(=O)n4C)C2)cc1Cl` (stereo not given)?
TRHR PAM: inactive; TRHR agonist: inactive; D1 antagonist: -31; D1 ag: inactive; D1 potentiator: inactive

How did Cc1ccc(C(=O)COC(=O)c2cc(-c3ccc(Cl)cc3)nc3ccccc23)cc1 do in these assays?
TRHR PAM: inactive; TRHR agonist: inactive; D1 antagonist: inactive; D1 ag: inactive; D1 potentiator: inactive

Results for CCOC(=O)N1CCC(NS(=O)(=O)c2ccccc2)CC1 ?
TRHR PAM: inactive; TRHR agonist: inactive; D1 antagonist: inactive; D1 ag: inactive; D1 potentiator: inactive

What do the screens show for `Cc1c(NS(=O)(=O)c2ccc3c(c2)CCN3C(=O)C2CC2)c(=O)n(-c2ccccc2)n1C`?
TRHR PAM: inactive; TRHR agonist: inactive; D1 antagonist: -35.0; D1 ag: inactive; D1 potentiator: inactive

Results for CCN(CC)CCNC(=O)c1ccc2c(c1)NC(=O)c1ccccc1S2 ?
TRHR PAM: inactive; TRHR agonist: inactive; D1 antagonist: -30; D1 ag: inactive; D1 potentiator: inactive

Results for CCc1ccc(OC(C)C(=O)N2CCC(c3nc4ccccc4s3)CC2)cc1 (stereo not given) ?
TRHR PAM: inactive; TRHR agonist: inactive; D1 antagonist: inactive; D1 ag: inactive; D1 potentiator: inactive

What do the screens show for `CCCCNC(=O)C1CCN(S(=O)(=O)c2ccc3c(ccn3CC)c2)CC1`?
TRHR PAM: inactive; TRHR agonist: inactive; D1 antagonist: inactive; D1 ag: inactive; D1 potentiator: inactive

Results for COc1ccc(-c2cc(C(=O)OCC(=O)Nc3ccc4c(c3)OCO4)c3ccccc3n2)cc1 ?
TRHR PAM: inactive; TRHR agonist: inactive; D1 antagonist: inactive; D1 ag: inactive; D1 potentiator: inactive

Results for CSc1cccc(NC(=O)Cn2nc(C)c3sc4ccccc4c3c2=O)c1 ?
TRHR PAM: inactive; TRHR agonist: inactive; D1 antagonist: inactive; D1 ag: inactive; D1 potentiator: inactive

Results for Cc1ccc(C)c(CN2C(=O)c3ccccc3S(=O)(=O)c3ccc(C(=O)Nc4cc(F)ccc4F)cc32)c1 ?
TRHR PAM: inactive; TRHR agonist: inactive; D1 antagonist: inactive; D1 ag: inactive; D1 potentiator: inactive

What do the screens show for `CSC(=Nc1cccc(C)c1)NC#N`?
TRHR PAM: inactive; TRHR agonist: inactive; D1 antagonist: inactive; D1 ag: inactive; D1 potentiator: inactive

Results for O=C(Cc1ccc([N+](=O)[O-])cc1)OCc1ccc([N+](=O)[O-])cc1 ?
TRHR PAM: inactive; TRHR agonist: inactive; D1 antagonist: inactive; D1 ag: inactive; D1 potentiator: inactive

How did COc1ccccc1N1CCN(C(=O)c2cc3c(=O)n(C)c4ccccc4c3s2)CC1 do in these assays?
TRHR PAM: inactive; TRHR agonist: inactive; D1 antagonist: -53.3; D1 ag: inactive; D1 potentiator: inactive

How did Oc1ccccc1Nc1nc2ccccc2n2nnnc12 do in these assays?
TRHR PAM: inactive; TRHR agonist: inactive; D1 antagonist: inactive; D1 ag: 42; D1 potentiator: inactive

What do the screens show for `COc1ccccc1CNC(=O)CCc1c(C)nc2c(c(C)nn2-c2ccc(C)c(C)c2)c1C`?
TRHR PAM: inactive; TRHR agonist: inactive; D1 antagonist: -73; D1 ag: inactive; D1 potentiator: inactive

What do the screens show for `Cc1ccc2cn[nH]c2c1NC(N)=S`?
TRHR PAM: inactive; TRHR agonist: inactive; D1 antagonist: -36; D1 ag: inactive; D1 potentiator: inactive

How did CCN(C(=O)Cn1cnc2onc(-c3ccc(F)cc3)c2c1=O)c1cc(C)ccc1C do in these assays?
TRHR PAM: inactive; TRHR agonist: inactive; D1 antagonist: inactive; D1 ag: inactive; D1 potentiator: inactive

What do the screens show for `COc1cccc(CN2CCN(C(=O)c3ccc(-c4ccccc4)cc3)CC2)c1OC`?
TRHR PAM: inactive; TRHR agonist: inactive; D1 antagonist: -37; D1 ag: inactive; D1 potentiator: inactive

Results for COc1ccc([C@H]2CC(=O)C=C(c3cccc(OC(F)(F)F)c3)C2)cc1 ?
TRHR PAM: inactive; TRHR agonist: inactive; D1 antagonist: -30.1; D1 ag: inactive; D1 potentiator: inactive
